An excerpt weighted towards active compounds, which were near 19% of everything screened.
HT1080-NT tox = kills 2HG-producing HT-1080-NT fibrosarcoma cells. HT-1080-NT fibrosarcoma viability, CellTiter-Glo ATP luminescence, 48 h. Potency, µM (titrated, usually from 46.1 µM), for the others: top-dose activity, negative = less viability, usual class: cytotoxic. hit rate 1.6% among 360,000. AID 686970;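 note: NT is the 2HG producing partner of a matched IDH1 knockdown line; potency is the fitted concentration of half-maximal effect; 0% = DMSO-treated cells and -100% = media-only wells without cells; nearly all actives have a fitted effect of over 55% in size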
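Viability by CellTiter-Glo luminescence after 48 h compound exposure at 37C of HT-1080-NT cells (750/well, RPMI, 5% FBS). % activity scaled between DMSO wells and medium-only wells, then curve-fitted and categorized by curve class.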
IL-1B inflam inh = inflammasome signaling inhibition, IL-1 beta readout; THP-1 LPS/ATP IL-1B secretion, AlphaLISA, 16 h; stronger effect = lower value; hit rate 4.7% among 360,000; AID 743279; activity change, % at 57.5 µM; in the data active = activity change below about -50%; inconclusive = mostly about -30% to -49%
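THP-1 cells pretreated 1 hr with compounds (up to 57.5 uM final), then stimulated with LPS (250 ng/mL final) plus ATP (1.25 mM final); secreted IL-1B measured by AlphaLISA after 16 hr, decreased signal indicating inhibition.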
TDP1 cell noCPT = qHTS for Inhibitors of human tyrosyl-DNA phosphodiesterase 1 (TDP1): qHTS in cells in absence of CPT; DT40 Tdp1-/- hTDP1 cells, no CPT, ATP luminescence, 48 h; Potency, µM (doses to about 46.2 µM), without a hit: at the top dose activity change, negative = growth inhibition, usual class: inhibitors; hit rate 15% among 420,000; note: potency is the fitted concentration of half-maximal effect; nearly all actives have a fitted effect of over 55% in size
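Chicken DT40 Tdp1-/- cells complemented with human TDP1, screened without camptothecin (DMSO vehicle only), 400 cells/well. Compounds pin-transferred, cells incubated at 37 °C for at least 48 hr. Growth read as ATP-dependent luminescence (CellTiter-Glo, 30 min at RT).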
DT40 TDP1 CPT = DT40-hTDP1 cell growth loss with CPT; chicken DT40 Tdp1-/-;hTDP1 cells + 20 nM CPT, ATP luminescence, 48 h; Potency, µM (highest dose often 46.2 µM), for the others: at the highest dose activity change, negative = growth inhibition, actives largely listed as inhibitors; hit rate 12% among 420,000; note: potency is the fitted concentration of half-maximal effect; nearly all actives have a fitted effect of over 55% in size
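Chicken DT40 Tdp1-/- cells stably complemented with human TDP1 were seeded at 400 cells/well in medium containing 20 nM camptothecin, exposed to pin-transferred compounds, and grown at 37 °C for at least 48 hr. Viability was read as ATP luminescence.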
HT1080 IDH1KD tx = kills HT-1080 cells with IDH1 knockdown; HT-1080 IDH1 knockdown viability, ATP luminescence, 48 h; Potency, µM (series often up to 46.1 µM), inactives show top-dose activity, negative = toxicity, actives largely listed as cytotoxic; hit rate 2% among 360,000; AID 686971;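 note: potency is the fitted concentration of half-maximal effect; 0% = DMSO wells and -100% = cell-free medium wells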
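Viability of IDH1-knockdown HT-1080 fibrosarcoma cells was assessed by CellTiter-Glo after 48 h at 37 °C with titrated compound; concentration-effect curves were classified by fit quality and response size.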
ELG1 repair inh = ELG1-dependent DNA repair inhibition. HEK293T ELG1-luciferase reporter, luminescence, 16 h; DNA damage induced by 5-fluorouridine. Potency, µM (doses to about 46.1 µM), without a hit: top-dose activity change, negative = inhibition, most hits filed as inhibitors. hit rate 2.3% among 330,000. AID 504467; note: potency is the fitted concentration of half-maximal effect; nearly all actives have a fitted effect of over 55% in size
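Step one: seed 2,000 cells per well. Step two: pin-transfer compound or DMSO alongside 5-fluorouridine. Step three: incubate 16 hr, 37 °C, 5% CO2. Step four: add ONE-Glo, wait 30 min, read luminescence.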
* marks the source's active call; other numbers are inactive results; ? = inconclusive; / = no result shown; [ ] = remark or other dose. Unless noted, calls come from the whole dose curve; as a rule, active = well fitted curve in the direction sought with a large enough effect; inconclusive = small, poorly fitted or top-dose-only effect, or another doubt; inactive = no such curve, though single readings can be large; an effect the other way counts as inactive or inconclusive. Unless noted, % is set by controls: 0 for no effect and ±100 for the full control effect.

SMILES | HT1080-NT tox | IL-1B inflam inh | TDP1 cell noCPT | DT40 TDP1 CPT | HT1080 IDH1KD tx | ELG1 repair inh
Fc1ccc(Nc2ncncc2-c2ccoc2)cc1 | / | / | -12% | -14% | / | /
Cc1noc(C)c1COC(=O)/C=C/c1ccc(Cl)cc1 | 8% | 7 | 16µM* | ? | 0% | 8%
CC(C)(C)N1C(=O)c2ccc(C(=O)NCc3ccco3)cc2C1=O | 2% | -58* | ? | -28% | -2% | 8%
O=CN1CCN(c2c([N+](=O)[O-])c(=O)oc3ccccc23)CC1 | -1% | 12 | ? | -18% | 0% | 13%
Cc1ccc(CNC(=O)C(C)n2c(=O)cc(-c3ccccc3)c3c(C)nn(C)c32)cc1 (stereo not given) | / | / | ? | 18µM* | / | /
CCN(C(=O)C1CCN(S(=O)(=O)c2cc(Br)cc3c2N(C(C)=O)CC3)CC1)c1cccc(C)c1 | / | / | 23µM* | ? | / | /
COc1ccccc1CNC(=O)CN(C)c1nn2c(=O)cc(C)nc2s1 | / | / | -7% | ? | / | /
CC(=O)N1c2ccc(S(=O)(=O)NCCc3ccc(S(N)(=O)=O)cc3)cc2CC1C (stereo not given) | -8% | 3 | -23% | -16% | 1% | 7%
COc1cc(OC)cc(C(=O)NCCCCNC(=O)c2cc(OC)cc(OC)c2)c1 | 0% | / | -19% | 2% | 1% | /
O=C(CN(c1ccc(Cl)c(C(F)(F)F)c1)S(=O)(=O)c1ccccc1)N1CCc2ccccc2C1 | / | / | 16µM* | ? | / | /
Cc1cc(=O)oc2cc(OCc3ccc(S(=O)(=O)N4CCOCC4)cc3)ccc12 | -3% | -20 | 29µM* | ? | 4% | -24%
COc1ccc(CNCC(O)COc2ccc(C(C)(C)c3ccccc3)cc2)cc1 (stereo not given) | 21µM* | -100* | ? | ? | 16µM* | -8%
CCOC(=O)C1CCN(CC(=O)N2CCCc3c2c(=O)oc2ccc(OCc4ccccc4)cc32)CC1 | / | / | -22% | -22% | / | /
CC(=O)Nc1c(C)nn(-c2ccccc2)c1N1CCC(C(=O)Nc2ccc(Cl)cc2C)CC1 | / | / | -12% | -14% | / | /
O=C1CC(N(CCc2ccccc2)C(=S)Nc2cc(Cl)ccc2Cl)C(=O)N1c1c(Cl)cccc1Cl (stereo not given) | -22% | -6 | 10µM* | 16µM* | -13% | -1%
CCOC(=O)c1c(NC(=O)c2ccc(OCC)c(Br)c2)sc2c1CCCC2 | / | / | -13% | -1% | / | /
OC(CNCc1ccco1)COc1ccccc1 (stereo not given) | -6% | 7 | -41% | 1.2µM* | -23% | 5%
Cc1sc2ncnc(N3CCC(C(=O)Nc4ccccc4C(C)(C)C)CC3)c2c1C | -3% | -9 | 13µM* | 21µM* | -22% | 9.2µM*
CCCCOc1ccccc1-c1ccccc1CN1[C@@H](C(C)C)COCCS1(=O)=O | ? | 16 | 18µM* | 16µM* | ? | -4%
O=C(Nc1cccc(Oc2ccccc2)c1)C1Cc2c(-c3ccc4c(c3)OCO4)ccnc2O1 (stereo not given) | ? | -4 | ? | ? | ? | /
Cc1cc(C)c2nc(Cl)c(CN(Cc3ccco3)C(=O)Nc3ccccc3C)cc2c1 | 5µM* | 65 | 4.6µM* | 5.2µM* | 5.6µM* | -1%
COC(=O)/C(=C\c1ccc([N+](=O)[O-])o1)NC(=O)c1ccccc1 | ? | 6 | 11µM* | 14µM* | -14% | ?
C[C@H](CO)N1C[C@H](C)[C@@H](CN(C)C(=O)Nc2ccccc2)Oc2ccc(NC(=O)Nc3ccc(C(F)(F)F)cc3)cc2C1=O | -27% | -10 | ? | ? | ? | 8%
COc1ccc(-n2c(=O)c3c4c(sc3n(C)c2=O)CN(C(C)=O)CC4)cc1 | / | / | 12% | 8% | / | /
Cc1cc(/C=N/n2cnnc2)c(C)n1-c1ccc(OCc2ccc(Cl)cc2)cc1 | -18% | -82* | 3.3µM* | 4.6µM* | ? | ?
SMILES | HT1080-NT tox | IL-1B inflam inh | TDP1 cell noCPT | DT40 TDP1 CPT | HT1080 IDH1KD tx | ELG1 repair inh
CCOC(=O)c1c(-c2ccccc2)csc1NC(=O)/C(C#N)=C/c1ccc(O)c(OC)c1 | ? | -17 | ? | ? | -21% | ?
COc1cc(NC(=O)c2cccc(Cl)c2)ccc1NC(=O)c1cccs1 | 10% | / | 18µM* | ? | -3% | ?
Cc1ccc(S(=O)(=O)C[C@@H]2OC3CCCCC3N2S(=O)(=O)c2ccc(C)cc2)cc1 (stereo not given in full) | 13% | -7 | ? | ? | 7% | /
COc1ccc(C(=O)C2CCN(C(=S)Nc3ccc(F)cc3)CC2)cc1 | 1% | -63* | -13% | -28% | 0% | ?
Cc1cccnc1NC(=O)C(C)N1C(=O)c2ccccc2C1=O (stereo not given) | 5% | -8 | -8% | 8% | 6% | 1%
CSC(SC)=C(C#N)C(=O)c1ccccc1 | ? | -89* | 2.6µM* | 2.1µM* | 21µM* | -16%
Fc1cccc(COc2ccccc2CNc2ccccc2)c1 | -4% | -6 | -36% | -14% | -4% | -11%
O=C(O)CCc1nc(-c2ccccc2Cl)no1 | 21% | 43 | -2% | 8% | 13% | 0%
Cc1c(C(=O)NCc2ccco2)sc2nc(-c3ccccc3)cn12 | ? | -15 | ? | ? | ? | ?
O=C(COc1ccccc1)NC(=S)Nc1cccc2cc(O)ccc12 | 6% | -8 | 15% | 17% | -13% | 4%
O=C(N/N=C/c1cc(Cl)cc([N+](=O)[O-])c1O)c1ccccc1NS(=O)(=O)c1cccs1 | 14% | 59 | -5% | 5% | 14% | ?
COc1ccc(OC)c(CNC(=O)CN2N=C(c3ccc(Cl)cc3)CCC2=O)c1 | / | / | -21% | -15% | / | /
CCCn1ccnc1SCC(=O)Nc1c(C)n(C)n(-c2ccccc2)c1=O | 4% | 0 | -21% | 9% | 1% | 15%
O=C(CSc1nnc(-c2ccc(Cl)cc2)o1)Nc1ccc(F)cc1 | / | / | 4% | -11% | / | /
COc1ccc(N(CC(=O)NCc2ccc(C)cc2)S(=O)(=O)c2ccccc2[N+](=O)[O-])c(OC)c1 | 0% | ? | 23µM* | ? | -5% | -10%
